Results on 32 compounds are retold here after PubChem BioAssay (NCATS).

Records with an inconclusive call do not appear. A call without a number means that no potency is given here. Active and inactive are the calls of the source. Calls come from the whole dose curve; as a rule, active = well fitted curve in the direction sought with a large enough effect in the signal ratio, with a control signal flat (not every such curve was filed as active); inconclusive = small, poorly fitted or top-dose-only effect, or effect the other way, or a change in a side signal; inactive = no such curve, though single readings can be large or run the other way; the % refers to the signal ratio.
Potency is the fitted concentration of half-maximal effect.

The test deals with Peroxisome proliferator-activated receptor gamma (Homo sapiens) (UniProt P37231). Nature of the test: qHTS assay for small molecule agonists of peroxisome proliferator-activated receptor gamma signaling (AID 588536). Particulars: HEK293 PPARg-UAS-bla, beta-lactamase ratio, 16 h; series mostly up to 76.7 µM. In a few lines: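 PPAR-gamma-UAS-bla HEK293 cells in medium with 1% charcoal/dextran-treated FBS were exposed to compounds for 16 h at 37 C. Beta-lactamase activity was read with CCF4 substrate (405 nm excitation, 460/530 nm emission).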
Peroxisome proliferator-activated receptor gamma (Homo sapiens), sequence (P37231 whole entry, looked up): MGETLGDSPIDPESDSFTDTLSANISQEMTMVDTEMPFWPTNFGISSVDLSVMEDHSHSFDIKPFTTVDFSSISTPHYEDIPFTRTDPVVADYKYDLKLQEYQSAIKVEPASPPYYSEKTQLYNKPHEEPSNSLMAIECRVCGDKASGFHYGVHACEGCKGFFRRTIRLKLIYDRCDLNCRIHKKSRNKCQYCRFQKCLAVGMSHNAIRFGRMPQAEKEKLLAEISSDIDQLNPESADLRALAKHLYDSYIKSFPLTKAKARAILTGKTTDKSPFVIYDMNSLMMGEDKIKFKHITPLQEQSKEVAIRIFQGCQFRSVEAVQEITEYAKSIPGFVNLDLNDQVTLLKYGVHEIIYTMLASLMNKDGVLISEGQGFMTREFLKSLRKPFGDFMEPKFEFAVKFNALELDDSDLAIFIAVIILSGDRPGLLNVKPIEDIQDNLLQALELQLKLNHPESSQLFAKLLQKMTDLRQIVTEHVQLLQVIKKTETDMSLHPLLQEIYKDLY
Consider `O=S(=O)(c1ccc(O)cc1)c1ccc(O)cc1`, for which the Potency entry was “inactive”. In the case of `COc1ccc(O)c(C(C)(C)C)c1` it was “inactive”.

Consider `O=[N+]([O-])c1ccc(Oc2ccc(C(F)(F)F)cc2[N+](=O)[O-])cc1`, for which the Potency is 3.55 µM (active). Take `CN(C)P(=O)(N(C)C)N(C)C`: the Potency entry was “inactive”. In the case of `CCOc1ccc(C(C)(C)COCc2cccc(Oc3ccccc3)c2)cc1` it was “inactive”; in that of `O=c1[nH]c2ccccc2c(=O)o1`, “inactive”. Consider `COc1ccc(C(O)(c2cncnc2)C2CC2)cc1` (configuration not stated), for which the Potency result is “inactive”. Consider `CN(C)c1nc(=O)n(C2CCCCC2)c(=O)n1C`, for which the Potency entry is “inactive”. In the case of `C=CC1(C)OC(=O)N(c2cc(Cl)cc(Cl)c2)C1=O` (configuration not stated) it was “inactive”; in that of `COC(=O)c1ccccc1CS(=O)(=O)NC(=O)Nc1nc(OC)cc(OC)n1`, “inactive”; in that of `O=P(O)(O)CCCl`, “inactive”. Regarding `CCCCN(CC)C(=O)SCCC`, the Potency result was “inactive”. For `CCOP(=O)(NC(C)C)Oc1ccc(S(C)=O)c(C)c1` (configuration not stated), the Potency entry was “inactive”. Consider `CCOP(=O)(O)C(N)=O`, for which the Potency entry is “inactive”. For the compound `COC(=O)c1ccccc1S(=O)(=O)NC(=O)N(C)c1nc(C)nc(OC)n1`, the Potency result was “inactive”. For the compound `Clc1ccc(C(Cl)(Cl)Cl)cc1`, the Potency entry was “inactive”. Regarding `CCOC1Oc2ccc(OS(C)(=O)=O)cc2C1(C)C` (configuration not stated), the Potency entry was “inactive”. Regarding `COCc1cnc(C2=NC(C)(C(C)C)C(=O)N2)c(C(=O)O)c1` (configuration not stated), the Potency result is “inactive”. In the case of `Clc1ccc([C@]2(Cn3cncn3)C[C@H](Br)CO2)c(Cl)c1`, the Potency entry is “inactive”. For the compound `CCNc1nc(NC(C)(C)C)nc(SC)n1`, the Potency result is “inactive”.

On to `CCCCC(CC)COC(=O)Cl` (configuration not stated), for which the Potency entry was “inactive”.

Turning to `CCOP(=S)(OCC)SCC(=O)NC(C)C`, the Potency entry was “inactive”. Turning to `CCOc1nc(NC)nc(NC(=O)NS(=O)(=O)c2ccccc2C(=O)OC)n1`, the Potency entry was “inactive”. Consider `C/C(=N\NC(=O)Nc1cc(F)cc(F)c1)c1ncccc1C(=O)O`, for which the Potency entry is “inactive”. Take `C=CC(=O)OCCCCCC(C)C`: the Potency entry is “inactive”. As to `CCC(C)n1c(=O)[nH]c(C)c(Br)c1=O` (configuration not stated), the Potency entry is “inactive”. As for `COP(=S)(OC)Oc1ccc([N+](=O)[O-])c(C)c1`, the Potency result is “inactive”.

`CCN(CC)C(=O)C(C)Oc1cccc2ccccc12` (configuration not stated): the Potency result was “inactive”. Consider `CCCCC(CC)C(=O)Cl` (configuration not stated), for which the Potency entry was “inactive”. The entry for `Cc1c(F)c(F)c(COC(=O)C2C(/C=C(\Cl)C(F)(F)F)C2(C)C)c(F)c1F` (configuration not stated) is “inactive”; for `Nc1ccc([N+](=O)[O-])cc1Cl` it is “inactive”; for `CNC(=O)Oc1ccc(N(C)C)c(C)c1` it is “inactive”.
